More than one record can exist for a structure, and the calls need not agree. Calls of active or inactive are those of the source. The calls were made as follows: active = hit-call score of the fitted dose curve at least 0.9, where 1 is the maximum; inactive = score below 0.9.

The test is described as follows: CCTE_Mundy_HCI_Cortical_Synap_Neur_Matur_NeuriteSpotCountPerNeuriteLength: CCTE's Synaptogenesis and Neurite Maturation Assay in rat cortical cells for Neurite Spot Count per Neurite Length, Mundy Lab (AID 2284210). The protocol: CCTE_Mundy_HCI_Cortical_Synap&Neurite_Matur is a multiplexed, cell-based-readout assay that uses rat primary cortical cells with measurements taken at 288.33 hours after chemical dosing in a microplate: 96-well plate.CCTE_Mundy_HCI_Cortical_Synap_Neur_Matur_NeuriteSpotCountPerNeuriteLength is one of eight components of the CCTE_Mundy_HCI_Cortical_Synap&Neurite_Matur assay. It measures synaptogenesis and neurite maturation related to number of neurite-associated synapses (synaptophysin puncta) per unit length of neurite using High Content Imaging of fluorescently labelled markers.[…] Using a type of morphology reporter, loss -of-signal activity can be used to understand developmental effects.
Cells are plated onto 96 well plates and allowed 2 hr for attachment to the substrate. At days in vitro (DIV) 5, Cytosine Arabinoside (AraC) is added to arrest glial cell growth. Chemicals are dosed and a media change is performed at DIV 7 of differentiation and is continued through DIV 12 when the experiment is terminated. Cells are fixed with […] and Hoechst Dye. Cells are stained using Millipore Mouse anti-MAP2MAB3418 (1:800) and Millipore Rabbit anti-Synaptophysinsc-1750 (1:250) primary antibodies and Alexa Fluor-488 goat anti-mouse and AlexaFluor-546 goat anti-rabbit secondary antibodies to label neuronal cell nuclei, synapses and neurites. A Cellomics ArrayScan VTi HCS Reader is used for automated image acquisition and analysis of neurite outgrowth.
Take `NC(=O)N1c2ccccc2C=Cc2ccccc21`: the compound was classed as inactive. Take `NNC(=O)c1ccncc1`: the compound was classed as inactive. The same measure, in the same setting: for `c1ccc2cc3ccccc3cc2c1` the value was “inactive”; for `Cn1cc[nH]c1=S`, “inactive”. For the compound `Nc1ccn([C@@H]2O[C@H](CO)[C@@H](O)[C@@H]2O)c(=O)n1`, the compound was called inactive and the AC50 was 23.2 µM (active). Regarding `C[C@]12C=CC(=O)C=C1CC[C@H]1[C@@H]3C[C@@H](O)[C@](O)(C(=O)CO)[C@@]3(C)C[C@H](O)[C@@]12F`, the AC50 is 23.9 µM (active). Turning to `CCCC(CCC)C(=O)O`, the result was inactive.

With `COc1cc2c(c(OC)c1OC)-c1ccc(OC)c(=O)cc1[C@@H](NC(C)=O)CC2`, the compound was classed as inactive. Still for that read-out and setting: for `OC(Cn1cncn1)(Cn1cncn1)c1ccc(F)cc1F` the value was “inactive”.

As usually defined, the AC50 is the concentration at which the activity in the assay is half-maximal.
